HGIII-sPLA2 inh – Inhibits HGIII-sPLA2 liposome hydrolysis, primary screen; Q9NZ20; QFRET BODIPY PC-A2 liposome hydrolysis, fluorescence; inhibition, % at 12.2 µM; actives 0.56% (n = 370,000); AID 743126;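 active = inhibition above mean plus 3 SD of compounds lying within the high and low control bounds, cut at about 19% in these data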;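 also: 0% = median of test compound wells and 100% = no enzyme DMSO wells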
PLCb3 inh – inhibitors of human phospholipase C beta3; actives 0.18% (n = 370,000); Purified PLC-beta3, fluorogenic substrate, fluorescence; inhibition, % at 12.2 µM; Q01970; in the data active = inhibition above about 11%;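 also: 0% = median of compound wells on plate and 100% = full blocker control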
KLK7 zymogen act – activates the human kallikrein-7 zymogen | P49862 | purified proKLK7, EDANS-DABCYL substrate fluorescence; 100% is mature enzyme control, 0% vehicle | activation, % at 7 µM | actives 0.9% (n = 370,000);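 active = activation above the mean of all tested compounds plus 3 SD, computed per campaign excluding outliers beyond control limits, cut at about 13% in these data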
ADAM17 inh – inhibitors of human ADAM17; P78536; recombinant ADAM17, EDANS/DABCYL FRET peptide cleavage; inhibition, % at 6.95 µM; actives 0.83% (n = 370,000);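 active = inhibition above the mean of compounds lying between control limits plus 3 SD, set per campaign, cut at about 8.5% in these data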;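 also: 0% = DMSO-only wells as the low control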
ADAM10 inh – ADAM10 inhibition, QFRET primary screen; O14672; recombinant ADAM10, EDANS/DABCYL FRET peptide cleavage, 3 h; inhibition, % at 7 µM; actives 0.62% (n = 370,000);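 active = inhibition above a per-campaign cutoff equal to the mean of compounds falling between control-based bounds plus 3 SD, cut at about 20% in these data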;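 also: 0% = DMSO wells while the 100% control is not disclosed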
PLC-gamma1 inh – blocks human PLC-gamma1 enzyme activity; P19174; purified PLC-gamma1, fluorogenic substrate, fluorescence; inhibition, % at 12.2 µM; actives 0.84% (n = 370,000); AID 720700; in the data active = inhibition above about 9.5%
ADAM10 confirm – human ADAM10 inhibition, confirmation; actives 1% (n = 2,100); inhibition, % at 6.95 µM; shares compounds with ADAM10 inh; ADAM10 QFRET peptide cleavage, EDANS fluorescence;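 active = inhibition above about 20% chosen separately for each screening run, limit read from the data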;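 also: 0% = DMSO wells and 100% = marimastat wells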
ADAM17 counter – inhibits human ADAM17 in ADAM10 exosite counter-screen | AID 743214 | actives 0.5% (n = 2,100) | ADAM17 QFRET peptide cleavage, EDANS fluorescence | inhibition, % at 6.95 µM | shares compounds with ADAM10 inh;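 active = mean triplicate inhibition above the solvent-only control wells' mean plus 3 SD, cut at about 12% in these data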;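 also: 0% = DMSO wells and 100% = marimastat wells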
Active calls of the source: *; / = no result given. Shown are actives, neighbours in structure and some others; about 3.4% of the full set was active somewhere.

SMILES | HGIII-sPLA2 inh | PLCb3 inh | KLK7 zymogen act | ADAM17 inh | ADAM10 inh | PLC-gamma1 inh | ADAM10 confirm | ADAM17 counter
CCC(=NCC1CCCO1)c1c(O)n(-c2ccccc2)c(=O)[nH]c1=O (centres undefined) | 5 | 2 | 0 | -5 | -6 | 1 | / | /
COc1cccc(C(c2nnnn2-c2ccc3c(c2)OCCO3)N2CCC(n3c(=O)[nH]c4ccccc43)CC2)c1OC (centres undefined) | -4 | -1 | 0 | 4 | 21* | 2 | 7 | 1
COc1ccc(C(c2nnnn2-c2c(C)cccc2C)N2CCC(n3c(=O)[nH]c4ccccc43)CC2)cc1 (centres undefined) | 3 | -2 | 0 | 9.7* | 23* | 4 | 6 | 2
COc1cc(CCN)c(OC)cc1C | 1 | 0 | 0 | 0 | -9 | -4 | / | /
CC(C)(C)Cc1nnc(NC(=O)COc2ccc(Cl)cc2Cl)o1 | 6 | -2 | / | -5 | -2 | -1 | / | /
O=[N+]([O-])c1ccc(C(c2ccc([N+](=O)[O-])cc2)c2ccc([N+](=O)[O-])cc2)cc1 | -3 | 3 | 1 | 4 | 14 | 3 | / | /
CCC1C(c2ccccc2)NC(c2ccccc2)CC1(O)c1ccc(F)cc1 (centres undefined) | -2 | -6 | 1 | 5 | 21* | 5 | 4 | 1
C[C@H]1CNCCN1c1ccc(N2CC[C@H](O)C2)c(C#N)c1 | 5 | -34 | 1 | -15 | -56 | -25 | / | /
Cc1cc(N2CCNC[C@@H]2C)ccc1N1CCN[C@H](C)C1 | 0 | -1 | 0 | -5 | -4 | 0 | / | /
Cc1nc2ccc(Br)cc2c(=O)n1-c1ccc([N+](=O)[O-])c(C(F)(F)F)c1 | -6 | -40 | 0 | 5 | 23* | 6 | 1 | 0
COc1ccccc1N | 1 | 3 | -1 | 1 | -3 | 2 | / | /
Cc1nc2ccccc2c(=O)n1-c1cc([N+](=O)[O-])cc([N+](=O)[O-])c1 | 4 | -2 | 0 | -1 | 11 | 3 | / | /
COc1ccc(-n2nnnc2C(c2cccc3ccccc23)N2CCC3(CC2)C(=O)NCN3c2ccccc2)cc1 (centres undefined) | -8 | 2 | 0 | 9 | 21* | 3 | 10 | 3
CCC(=Nc1cc(OC)ccc1OC)c1c(O)[nH]c(=O)[nH]c1=O | 7 | -3 | -1 | 1 | 21* | 4 | 2 | 0
O=c1[nH]c2ccccc2n1C1CCN(C(c2cccs2)c2nnnn2-c2ccc3c(c2)OCCO3)CC1 (centres undefined) | -18 | 1 | 0 | 7 | 20* | -1 | 8 | 2
COC(=O)C1C(c2ccc(I)cc2)CC2CCC1N2C (centres undefined) | 5 | 3 | 0 | 3 | -2 | 1 | / | /
CCCCC(=O)N/N=C/c1c(O)n(CCCC)c(=S)[nH]c1=O | 4 | -6 | 0 | 3 | 18 | 8 | / | /
Cc1ccc(NP(=O)(Oc2ccccc2F)Oc2ccccc2F)cc1 | -18 | 5 | 0 | 3 | 21* | 2 | 1 | 0
CCN(CCNc1ccc([N+](=O)[O-])c2cccnc12)S(=O)(=O)c1ccc(Cl)cc1 | -16 | 1 | -1 | 7 | 22* | 9 | 5 | 1
